Screening data: PubChem BioAssay, National Center for Advancing Translational Sciences (NCATS)
Shown are actives, neighbours in structure and some others; about 1.7% of the full set was active somewhere.
RXFP1 agonist: agonists of human relaxin receptor RXFP1; HEK293T-RXFP1 cAMP TR-FRET, 30 min; response scale: percent of porcine relaxin response, buffer zero; Potency, µM (top dose mostly 57.5 µM), inactives show at the highest dose activation, usual class: activators; hit rate 0.3% among 370,000; AID 2676; active = well fitted activation curve with a large enough effect; inconclusive = small, poorly fitted or top-dose-only effect; note: potency is the fitted concentration of half-maximal effect; nearly all actives have a fitted effect of over 60% in size
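cAMP rise read by TR-FRET after 30 min, 37C compound exposure (up to 58 uM) in RXFP1-transfected HEK293 cells with Ro 20174 present. EC50 from Hill-equation fits, with 29 nM porcine relaxin as 100% and buffer as basal.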
hERG WT inh: KCNH2 (human, wildtype) channel inhibition; Q12809; activity change, % at 1.84 µM; U2OS, BacMam KCNH2, thallium flux FluxOr; active compounds read low; hit rate 0.37% among 340,000;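 active = maximum activity change below -70%; inconclusive = maximum activity change between -70% and -50%; inactive = maximum activity change above -50%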
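U2OS cells were transduced with wild-type KCNH2 virus (2.03 x 10^8 / mL) for 4 h at room temperature, then cultured overnight at 37 C. Thallium flux was read with FluxOr dye. Rate constants were normalized to DMSO controls.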
KCNH2 3.1 block: blocks the human KCNH2 3.1 channel isoform | AID 720553 | activity change, % (tested at about 1.8 µM) | hit rate 0.95% among 340,000 | U2OS KCNH2 3.1, thallium flux FluxOr; active compounds read low;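 active = maximum activity change below -70%; inconclusive = maximum activity change from -70% to -50%; inactive = maximum activity change above -50%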;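 note: thallium influx rate constant from kinetic fluorescence after stimulation buffer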
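U2OS cells transduced with KCNH2 3.1 mutant virus (1.77 x 10^8 /mL, 4 h), plated overnight at 37 C, loaded 45 min with FluxOr dye plus Red40 quencher. Thallium flux rate constant from kinetic reads after stimulation buffer, normalised to controls.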
RXFP1 antag: RXFP1 (human) relaxin receptor antagonism; Q9HBX9; HEK293-RXFP1, relaxin-stimulated cAMP HTRF, 30 min; active compounds read low; activity change, negative = inhibition, % at 57.5 µM; hit rate 0.59% among 350,000;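 active = activity change of -60% or lower, but not beyond a set lower limit; inconclusive = change between -60% and -40%, or beyond the set limit; inactive = change above -40%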
Akt phos inh: inhibitors of Akt phosphorylation. Neuro2A IGF-stimulated pAkt S473 HTRF, 20 min; active compounds read low. activity change, % for hits at 50 µM. hit rate 0.32% among 360,000. AID 651550; in the data active = activity change below about -80%; inconclusive = mostly about -51% to -80%
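Neuro2A cells (4,500/well, DMEM with 0.5% FBS) were treated with compound at a single 50 µM final concentration, stimulated with 6 nM IGF for 20 min at 37 °C, and lysed. Phospho-Akt Ser473 was read by HTRF as 665/615 ratio ×10^4.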
An asterisk follows results filed as active; i = inactive; ? = inconclusive; nt = no result shown. % is set by controls: 0 for no effect and ±100 for the full control effect.

SMILES	RXFP1 agonist	hERG WT inh	KCNH2 3.1 block	RXFP1 antag	Akt phos inh
CN(C)c1ccc(N/C=C/C(=O)c2ccco2)cc1	1%	-2	1	-64*	i
COc1ccc(C(=O)N/C(=C\c2ccco2)C(=O)NCCCn2ccnc2)cc1	1%	-13	-27	3	i
CCc1cccc(-n2c(=O)c3cccnc3n2CC(=O)NCc2ccccc2Cl)c1	3%	nt	nt	-20	nt
Cn1cccc1/C=N/NC(=O)Cc1ccccc1	2%	-7	10	-1	i
CCOc1ccc2nc(NC(=O)CN3CCC(n4nnc5cc(C(F)(F)F)ccc54)CC3)sc2c1	0%	-2	-79*	4	i
Cc1ccc(C)c(N2CCN(C(=O)c3cccc(-n4c(C)nc5cccnc54)c3)CC2)c1	1%	nt	nt	-70*	nt
NC(=S)N/N=C/c1ccc(-c2ccc(Cl)c(Cl)c2)o1	0%	-4	-6	-19	i
Cc1ccc(C(=O)CC(=O)c2ccc(C(C)(C)C)cc2)cc1	1%	7	-102*	0	i
CN(C(=O)c1cccc(NC(=O)Cc2cccc([N+](=O)[O-])c2)c1)C1CCCC1	nt	nt	nt	nt	i
c1ccc2c(NC3CCCC3)nnc(NC3CCCC3)c2c1	1%	7	-82*	1	i
O=C(COC(=O)c1cncc(Br)c1)Nc1nnc(-c2ccccc2)o1	nt	-72*	17	2	i
COc1ccc(NC(=O)NCCCN2CCCC2=O)cc1	1%	-2	36	nt	i
O=C(NCc1ccccn1)c1nc(Cn2ccc([N+](=O)[O-])n2)no1	3%	-4	-2	7	i
CC(NCc1ccc(OCc2ccc(Cl)cc2)cc1)C(O)c1ccccc1 (stereo not drawn)	2%	27	-34	-100*	i
COc1ccc(CNCCC(c2ccc(OC)cc2)c2ccccc2OC)cc1 (stereo not drawn)	1%	-33	-72*	-31	i
CCCSc1nc2c(cnn2-c2ccc(C)c(C)c2)c(=O)[nH]1	2%	4	-123*	nt	i
O=C(OCC(=O)N1CCCCC1)c1cccs1	nt	-3	-7	-7	i
COC(=O)CN1C(c2ccccc2O)Nc2ccc(Br)cc2C1c1ccccc1 (stereo not drawn)	-1%	2	14	-4	i
Cc1nnc2ccc(-c3cccc(NC(=O)c4ccc(Br)o4)c3)nn12	10%	18	11	-75*	i
CCOc1cccc(/C=N/NC(=O)c2cc(-c3cccn3C)n[nH]2)c1O	-3%	-22	9	-77*	i
C(=C\c1ccccc1)/CSc1nnc(-c2ccccc2)n1Cc1ccco1	8%	-27	-20	-1	i
O=C(Nc1ccc(S(=O)(=O)N2CCOCC2)cc1)c1cc(-c2cc(Cl)ccc2O)n[nH]1	1%	13	1	-60*	i
O=C(c1ccc2c(c1)N(Cc1ccc(Cl)cc1)C(=O)c1ccccc1S2(=O)=O)N1CCC(Cc2ccccc2)CC1	1%	nt	nt	nt	nt
N=C1C(c2ccccc2)=C(O)CN1c1cccc(S(=O)(=O)N2CCCCC2)c1	4%	-225*	6	9	i
CC(=O)Nc1ccc(NC(=O)COc2ccc([N+](=O)[O-])cc2)cc1	2%	-3	-10	6	i
SMILES	RXFP1 agonist	hERG WT inh	KCNH2 3.1 block	RXFP1 antag	Akt phos inh
Cn1c(=O)c(C(=O)COc2ccc(C#N)cc2)c(N)n(Cc2ccccc2)c1=O	18µM*	-1	-13	31	i
COc1cccc(C(=O)Nc2c3c(nn2-c2ccc([N+](=O)[O-])cc2)CS(=O)(=O)C3)c1	-2%	-10	1	0	i
Cc1[nH]ccc(=O)c1OCC(=O)O	2%	-5	-6	1	i
Nc1cc2c(cc1[N+](=O)[O-])-c1ccccc1C2=NO	nt	-13	13	2	i
O=C(CCC1CCN(C(=O)c2cc(C(F)(F)F)ccc2Cl)CC1)NC1CC1	-1%	5	-115*	5	i
Cc1ccc(C(=O)Nc2ccccc2C(=O)O)cc1S(=O)(=O)Nc1ccccc1	0%	-7	-3	-9	i
Cc1nnc2ccc(-c3cccc(NC(=O)c4ccc(Cl)nc4)c3)nn12	11%	7	-4	-15	i
Cc1ccc(C(=O)N/C(=C\c2ccco2)C(=O)NCCCn2ccnc2)cc1C	1%	-1	-6	-11	i
Cc1c(C(=O)NC(C)c2ccncc2)oc2ccccc12 (stereo not drawn)	1%	-7	-109*	17	i
COc1cc(NC(=O)c2cc3nc(-c4ccccc4)cc(-c4ccccc4)n3n2)cc(OC)c1OC	2%	-5	-73*	4	nt
Cc1ccc(N(C)C(=O)C2CCCN2S(=O)(=O)c2cccc3nsnc23)cc1 (stereo not drawn)	1%	-1	-1	-3	i
O=C(NCCN1CCN(C(=O)c2ccc([N+](=O)[O-])cc2)CC1)C(=O)NCc1ccccc1	-2%	44	-80*	7	i
COc1ccc(/C=N/NC(=O)c2ccc(O)cc2)cc1CN1CCCc2ccccc21	0%	-6	-5	-7	i
CN(C)CCN(Cc1ccco1)C(=O)c1oc2ccccc2c1NC(=O)c1cccc(F)c1	-1%	nt	nt	-27	nt
CCCCc1ccc(NC(=O)C(=O)NCCN2CCN(Cc3ccc([N+](=O)[O-])cc3)CC2)cc1	2%	-245*	-169*	1	i
Cc1ccc(CNC(=O)c2ccc(Cn3nc(C)cc3C)o2)cc1	5%	28	-3	-117*	nt
COc1ccc(CCNC(=O)CSc2nc(O)cc(=O)[nH]2)cc1OC	-2%	-1	-80*	24	i
CCCCCCOC(=O)CCc1c(C)nc(N)[nH]c1=O	3%	-3	-3	-7	i
Cc1cc(CN2C(=O)c3ccccc3C2=O)cc(N2CCOCC2)c1	4%	-294*	5	-6	i
CC(C)Cn1cnc2c1c(=O)n(CC(=O)Nc1ccc3c(c1)OCO3)c(=O)n2Cc1ccccc1	1%	-86*	3	-8	i
CCc1ccc(-n2c(=O)c3ccc(C(=O)NCCc4ccccc4)cc3n(CC(N)=O)c2=O)cc1	-1%	-6	1	-8	i
COc1ccc(CCNC(=O)C(=O)NCC2OCCN2S(=O)(=O)c2cc(F)ccc2F)cc1 (stereo not drawn)	2%	8	-143*	-9	i
C[C@@H](NCCCc1cccc(C(F)(F)F)c1)c1cccc2ccccc12	nt	nt	nt	-68*	nt
